Results as given in PubChem BioAssay (NCATS).
Inconclusive results are not listed. Active and inactive are the calls of the source. Unless noted, calls follow the shape of the full dose curve.

What was measured:
[1] = qHTS for Inhibitors of the Functional Ribonucleoprotein Complex (vRNP) of Lassa (LASV) Arenavirus: Viability assay - alamar blue signal for LASV Primary Screen (AID 1347083; calls by dose curve; tested in HEK293 reporter line; also: nearly all actives have a fitted effect of over 80% in size; also: potency is read from the fitted curve at half-maximal effect)
[2] = qHTS for Inhibitors of the Functional Ribonucleoprotein Complex (vRNP) of Lymphocytic Choriomeningitis Arenaviruses (LCMV): Viability assay - alamar blue signal for LCMV Primary Screen (AID 1347085; calls by dose curve; tested in HEK293 reporter line; also: nearly all actives have a fitted effect of over 80% in size; also: potency is read from the fitted curve at half-maximal effect)
[3] = molecular target: Nucleoprotein (Lymphocytic choriomeningitis virus (strain Armstrong)) (UniProt P09992); assay: qHTS for Inhibitors of the Functional Ribonucleoprotein Complex (vRNP) of Lymphocytic Choriomeningitis Arenaviruses (LCMV): LCMV Primary Screen - GLuc reporter signal (AID 1347086); also: nearly all actives have a fitted effect of over 70% in size; also: potency is read from the fitted curve at half-maximal effect; as to activity change, negative = inhibition: % is scaled to controls: 0 for no effect and ±100 for the full control effect
[4] = Cytotoxicity counterscreen for inhibitors of SARS-CoV-2 cell entry (AID 1645845); also: nearly all actives have a fitted effect of over 50% in size; also: potency is read from the fitted curve at half-maximal effect
Method in brief: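 Counterscreen run in the same HEK293-ACE2 line as the pseudotyped-particle entry assay, without particles. Viability after 48 h at 37 C was read as ATP luminescence, scaled between cell-containing and cell-free wells.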

[5] = Primary qHTS to identify inhibitors of SARS-CoV-2 cell entry (AID 1645846); conditions: activity change, negative = inhibition: at 57.1 µM (top of the series) unless noted; also: nearly all actives have a fitted effect of over 45% in size; also: potency is read from the fitted curve at half-maximal effect
Method in brief: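 HEK293-ACE2 (Expi293F, stable hACE2), 1500 cells/well, o/n 37C; cpd 23 nL pin, 1 h; MLV-PP w/ SARS-CoV-2-S (Wuhan-Hu-1, Δ19 C-term); 48 h 37C; Bright-Glo luminescence; normalized vs S-PP and bald PP.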

[6] = Confirmatory qHTS to identify inhibitors of SARS-CoV-2 cell entry (AID 1645844); also: nearly all actives have a fitted effect of over 45% in size; also: potency is read from the fitted curve at half-maximal effect
Method in brief: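 HEK293-ACE2, overnight seeding; cpd 1 h, 37C/5% CO2; + SARS-CoV-2-S MLV PP (Wuhan-Hu-1, ΔC19); 48 h; Bright-Glo luminescence. Data normalised to S PP and bald PP wells.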

[7] = VSVG counterscreen qHTS to identify inhibitors of SARS-CoV-2 cell entry (AID 1645847); also: potency is read from the fitted curve at half-maximal effect; nearly all actives have a fitted effect of over 65% in size
Method in brief: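 Expi293F/hACE2 cells, overnight plating; cpd 1 h, 37C/5% CO2; + VSV-G PP (MLV pseudotyping), 48 h; supernatant removed, Bright-Glo luciferase read. Norm: VSV-G PP and bald PP wells.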

[8] = molecular target: Cytochrome P450 3A4 (Homo sapiens) (UniProt P08684); assay: qHTS Assay for Inhibitors and Substrates of Cytochrome P450 3A4 (AID 884; active = well fitted curve in the direction sought with a large enough effect; an effect the other way counts as inactive or inconclusive; also: potency is read from the fitted curve at half-maximal effect; nearly all actives have a fitted effect of over 50% in size)
Method in brief: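 Luminescent readout of luciferin produced by CYP3A4 (20 nM) dealkylation of Luciferin-PPXE, 25 uM (its KM). NADPH-driven reaction ran 60 min at RT after 10 min compound preincubation; data scaled to 57 uM ketoconazole as 100% inhibition.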

[9] = molecular target: Cytochrome P450 3A4 (Homo sapiens) (UniProt P08684); assay: qHTS Assay for Activators of Cytochrome P450 3A4 (AID 885; active = well fitted curve in the direction sought with a large enough effect; an effect the other way counts as inactive or inconclusive; also: nearly all actives have a fitted effect of over 65% in size)
Method in brief: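 Human CYP3A4 dealkylates Luciferin-PPXE to luciferin, which luciferase detection converts to light. Substrate was at its KM (25uM), buffer 200mM KPO4, reaction 60 min at RT.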

[10] = Confirmation and Secondary Assay for Modulators of Hemoglobin Beta Chain Splicing at IVS2 654 locus (AID 910; active = well fitted curve in the direction sought with a large enough effect; an effect the other way counts as inactive or inconclusive;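 also: HeLa cells stably carrying EGFP split by mutant beta-globin IVS2-654 intron; potency is read from the fitted curve at half-maximal effect; potency of activators that raise GFP signal by restoring correct splicing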)
Method in brief: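 HeLa cells stably expressing EGFP interrupted by β-globin IVS2-654 intron, seeded overnight in Opti-MEM/2% FCS, then treated 2 days at 37 °C. Restored splicing read as total peak GFP intensity per well by laser scanning cytometry (488 nm excitation, 500–520 nm emission); 500 nM antisense PNA as control.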

[11] = Validation screen for inhibitors of Lassa infection (AID 463096); also: potency is read from the fitted curve at half-maximal effect
[12] = Inducers of the Endoplasmic Reticulum Stress Response (ERSR) in human glioma: Validation (AID 504836; active = well fitted curve in the direction sought with a large enough effect; an effect the other way counts as inactive or inconclusive; also: 0% is about no effect)
Method in brief: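 Stably transfected U87-MG glioma cells carrying a GRP78-based luciferase sensor; 16 h compound incubation. Luminescence end-point read 10 min after Bright-Glo addition at room temperature.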

[13] = molecular target: Alpha-galactosidase (Coffea arabica) (UniProt Q42656); assay: Counterscreen for Glucocerebrosidase Inhibitors: qHTS Assay for Coffee Bean alpha-Galactosidase at pH 4.5 (AID 957; active = well fitted curve in the direction sought with a large enough effect; an effect the other way counts as inactive or inconclusive;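 also: plate controls were enzyme alone for no effect and no enzyme for full effect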)
Method in brief: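 Fluorogenic read-out: 4-methylumbelliferone at Ex 365/Em 440 nm after NaOH/glycine stop (pH 10). Enzyme 2 nM, 4-MU-alpha-galactoside 80 uM, citrate buffer pH 4.5, 20 min RT; normalized to no-enzyme and enzyme controls.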

[14] = molecular target: Alpha-galactosidase (Coffea arabica) (UniProt Q42656); assay: Counterscreen for Glucocerebrosidase Inhibitors: qHTS Assay for Coffee Bean alpha-Galactosidase at pH 5.9 (AID 998; active = well fitted curve in the direction sought with a large enough effect; an effect the other way counts as inactive or inconclusive;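 also: plate controls were uninhibited enzyme for no effect and no-enzyme basal signal for full effect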)
Method in brief: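 Enzyme 2 nM + cpd (0.7 nM–77 uM titration) + 4-MU-alpha-Gal 80 uM, pH 5.9 citrate/Tween-20, RT 20 min, NaOH/glycine stop pH 10, fluor 365/440. Normalized to no-enzyme and full-activity controls; Hill-fit AC50.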

Chain of Nucleoprotein (Lymphocytic choriomeningitis virus (strain Armstrong)) (P09992 whole entry, looked up): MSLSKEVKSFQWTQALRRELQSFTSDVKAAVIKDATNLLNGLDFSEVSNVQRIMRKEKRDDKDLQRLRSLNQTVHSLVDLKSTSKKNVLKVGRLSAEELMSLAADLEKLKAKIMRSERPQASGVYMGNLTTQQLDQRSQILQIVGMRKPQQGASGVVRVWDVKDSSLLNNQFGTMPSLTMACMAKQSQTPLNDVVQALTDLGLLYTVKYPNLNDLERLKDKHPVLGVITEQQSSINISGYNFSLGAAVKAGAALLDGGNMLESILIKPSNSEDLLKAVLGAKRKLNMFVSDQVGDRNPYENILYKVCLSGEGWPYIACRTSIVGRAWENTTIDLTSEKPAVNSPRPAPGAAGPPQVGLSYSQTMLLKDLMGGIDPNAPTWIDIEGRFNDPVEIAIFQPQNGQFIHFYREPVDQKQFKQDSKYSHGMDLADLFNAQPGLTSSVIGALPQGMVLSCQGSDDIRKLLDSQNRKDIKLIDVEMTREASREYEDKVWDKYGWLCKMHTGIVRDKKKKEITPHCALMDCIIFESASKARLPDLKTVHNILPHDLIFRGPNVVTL
Chain of Alpha-galactosidase (Coffea arabica) (Q42656 whole entry, looked up): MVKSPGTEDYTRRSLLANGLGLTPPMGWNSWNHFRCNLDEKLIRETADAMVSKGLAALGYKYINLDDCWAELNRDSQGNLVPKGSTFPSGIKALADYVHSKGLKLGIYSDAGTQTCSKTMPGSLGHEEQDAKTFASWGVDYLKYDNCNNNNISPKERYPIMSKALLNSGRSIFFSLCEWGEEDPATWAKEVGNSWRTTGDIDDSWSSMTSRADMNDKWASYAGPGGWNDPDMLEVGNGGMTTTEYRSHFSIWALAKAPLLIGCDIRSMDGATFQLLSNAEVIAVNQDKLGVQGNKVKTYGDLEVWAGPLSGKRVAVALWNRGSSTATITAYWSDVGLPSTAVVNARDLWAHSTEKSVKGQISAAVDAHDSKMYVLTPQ
Chain of Cytochrome P450 3A4 (Homo sapiens) (P08684 whole entry, looked up): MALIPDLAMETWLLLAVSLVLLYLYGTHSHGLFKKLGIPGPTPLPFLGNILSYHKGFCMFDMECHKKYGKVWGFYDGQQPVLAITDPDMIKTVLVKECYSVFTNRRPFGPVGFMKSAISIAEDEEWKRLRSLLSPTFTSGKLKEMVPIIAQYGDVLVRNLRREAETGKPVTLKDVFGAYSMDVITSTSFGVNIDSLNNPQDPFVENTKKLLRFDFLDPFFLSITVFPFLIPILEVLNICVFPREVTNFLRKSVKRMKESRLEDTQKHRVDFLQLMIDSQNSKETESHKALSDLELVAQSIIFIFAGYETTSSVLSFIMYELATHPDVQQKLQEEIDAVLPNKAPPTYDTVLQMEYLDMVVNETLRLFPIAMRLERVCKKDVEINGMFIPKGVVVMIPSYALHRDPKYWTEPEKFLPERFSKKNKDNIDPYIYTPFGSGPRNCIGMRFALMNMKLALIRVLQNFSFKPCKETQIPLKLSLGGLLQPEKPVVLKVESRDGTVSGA

With CO[C@H]1C[C@@H]2CC[C@@H](C)[C@@](O)(O2)C(=O)C(=O)N2CCCC[C@@H]2C(=O)O[C@H]([C@H](C)C[C@@H]2CC[C@H](OP(C)(C)=O)[C@H](OC)C2)CC(=O)[C@H](C)C=C(C)[C@@H](O)[C@@H](OC)C(=O)[C@H](C)C[C@H](C)C=CC=CC=C1C the Potency [1] was 0.0109 µM (active) and the Potency [2] was 0.0153 µM (active).
With CC[C@H]1OC(=O)[C@H](C)[C@@H](O[C@H]2C[C@@](C)(OC)[C@@H](O)[C@H](C)O2)[C@H](C)[C@@H](O[C@@H]2O[C@H](C)C[C@H](N(C)C)[C@H]2O)[C@](C)(O)C[C@H](C)C(=NOCOCCOC)[C@H](C)[C@@H](O)[C@]1(C)O the Potency [1] was “inactive” and the Potency [2] was “inactive”.
In the case of COc1cc(C(=S)N2CCOCC2)cc(OC)c1OC, the Potency [1] is reported as “inactive” and the Potency [2] is reported as “inactive”.
In the case of CC(=CCOc1ccc2ccc(=O)oc2c1)C1=CC(=O)C(C)(C)O1, the Potency [1] is reported as “inactive” and the Potency [2] is reported as “inactive”.
For O=C(c1ccc(F)c(F)c1Nc1ccc(I)cc1F)N1CC(O)([C@H]2CCCCN2)C1, the Potency [1] was 8.63 µM (active) and the Potency [2] was 3.06 µM (active).
With O=C1NC(=O)[C@@H](c2cn3c4c(cccc24)CCC3)[C@H]1c1c[nH]c2ccccc12 the Potency [1] was 2.17 µM (active) and the Potency [2] was 4.32 µM (active).
In the case of COC1C(O)C(C)OC(OC2CCC3(C)C(CCC4C3C(O)CC3(C)C(C5=CC(=O)OC5)CCC43O)C2)C1O (centres undefined), the Potency [1] is reported as 0.251 µM (active) and the Potency [2] is reported as 0.355 µM (active).
In the case of O=C(O)CO.[NH2-].[NH2-].[Pt+2], the Potency [1] is reported as “inactive” and the Potency [2] is reported as “inactive”.
In the case of O=C(C=Cc1ccc(CN(CCO)CCc2c[nH]c3ccccc23)cc1)NO, the Potency [1] is reported as 1.37 µM (active) and the Potency [2] is reported as 1.37 µM (active).
With C[C@@H]1[C@H](O)[C@@H](C)C=CC=CC=CC=CC=CC=CC=C[C@H](O[C@@H]2O[C@H](C)[C@H](O)[C@H](N)[C@@H]2O)C[C@@H]2O[C@](O)(C[C@@H](O)C[C@@H](O)[C@H](O)CC[C@@H](O)C[C@@H](O)CC(=O)O[C@H]1C)C[C@H](O)[C@@H]2C(=O)O the Potency [1] was 10.9 µM (active), the Potency [2] was 8.63 µM (active) and the Potency [3] was 4.85 µM (active).
For O=C(O)Cn1nnc(-c2cc(N3CCC(Oc4cc(F)ccc4Br)CC3)no2)n1, the Potency [1] was 1.53 µM (active), the Potency [2] was 1.72 µM (active) and the Potency [3] was 2.73 µM (active). For the same compound, the Potency [4] was 3.55 µM (active) and the activity change, negative = inhibition [5] was -56.8%.
With COCCOC(=O)C1=C(C)NC2=C(C(=O)CC(c3ccccc3OC)C2)C1c1cccc(O)c1 (centres undefined) the Potency [1] was 17.2 µM (active), the Potency [2] was 10.9 µM (active) and the Potency [3] was 15.3 µM (active). The Potency [6] was “inactive” and the Potency [4] was “inactive”.
For CNC(=O)CN1CCC(Oc2cc3c(Nc4cccc(Cl)c4F)ncnc3cc2OC)CC1, the Potency [1] was 0.0769 µM (active), the Potency [2] was 0.0306 µM (active) and the Potency [3] was 0.0385 µM (active). For the same compound, the Potency [4] was “inactive” and the activity change, negative = inhibition [5] was -16.1%.
For Cc1ccc(S(=O)(=O)Nc2nc3ccccc3nc2Nc2ccc3nsnc3c2)cc1, the Potency [1] was 1.06 µM (active), the Potency [2] was 2.11 µM (active) and the Potency [3] was 1.33 µM (active). For the same compound, the Potency [4] was “inactive” and the activity change, negative = inhibition [5] was -18.1% [at 27.1 µM].
In the case of Cn1cc(C=CC(=O)c2cccc(F)c2)cc1C=CC(=O)NO, the Potency [1] is reported as 17.2 µM (active), the Potency [2] is reported as 17.2 µM (active) and the Potency [3] is reported as 13.7 µM (active).
In the case of NCC(=O)Nc1ccc(-n2nc(C(F)(F)F)cc2-c2ccc3c(ccc4ccccc43)c2)cc1, the Potency [1] is reported as 19.3 µM (active), the Potency [2] is reported as 10.9 µM (active) and the Potency [3] is reported as 1.72 µM (active). The Potency [6] was 15.2 µM (active) and the Potency [7] was 6.07 µM (active).
With CC(O)(C#Cc1ccc2c(c1)N(c1nc(N)ncc1Cl)CC2)c1nccs1 (centres undefined) the Potency [1] was 21.7 µM (active), the Potency [2] was 17.2 µM (active) and the Potency [3] was “inactive”.
With COc1cc(OC)c(C=CS(=O)(=O)Cc2ccc(OC)c(NCC(=O)O)c2)c(OC)c1 the Potency [1] was 0.217 µM (active), the Potency [2] was 0.273 µM (active) and the Potency [3] was 0.611 µM (active).
In the case of COc1cc(-c2nn(C3CCC(N4CCN(C(C)=O)CC4)CC3)c3ncnc(N)c23)ccc1NC(=O)c1cc2ccccc2n1C (centres undefined), the Potency [1] is reported as 0.863 µM (active), the Potency [2] is reported as 0.968 µM (active) and the Potency [3] is reported as 0.685 µM (active). For the same compound, the Potency [4] was “inactive”.
For O=C(C=CC#Cc1cccc(NS(=O)(=O)c2ccccc2)c1)NO, the Potency [1] was 13.7 µM (active), the Potency [2] was 6.85 µM (active) and the Potency [3] was 12.2 µM (active).
In the case of CC[C@@]1(O)C(=O)OCc2c1cc1n(c2=O)Cc2cc3cc(O)ccc3nc2-1, the Potency [8] is reported as 12.6 µM (active), the Potency [9] is reported as “inactive” and the Potency [10] is reported as 12.6 µM (active). The Potency [1] was 0.685 µM (active), the Potency [2] was 0.968 µM (active) and the Potency [3] was 1.37 µM (active). For the same compound, the activity change, negative = inhibition [5] was -96.4%.
For O=C(Nc1ncc(-c2cc(C(F)F)nn2-c2c(Cl)cccc2Cl)s1)C1CC1, the Potency [1] was 0.968 µM (active), the Potency [2] was 1.09 µM (active) and the Potency [3] was 3.85 µM (active). For the same compound, the Potency [6] was 0.541 µM (active) and the Potency [7] was 1.36 µM (active).
For CCOc1cc2ncc(C#N)c(Nc3ccc(OCc4ccccn4)c(Cl)c3)c2cc1NC(=O)C=CCN(C)C, the Potency [1] was 1.37 µM (active), the Potency [2] was 0.769 µM (active) and the Potency [3] was 1.53 µM (active).
With O=C(Cc1ccc(-c2ccc(OCCN3CCOCC3)cc2)cn1)NCc1ccccc1 the Potency [1] was 0.0485 µM (active), the Potency [2] was 0.0544 µM (active) and the Potency [3] was 0.137 µM (active). The Potency [6] was 0.136 µM (active), the activity change, negative = inhibition [5] was -81.8% and the Potency [7] was 0.171 µM (active).
With FC(F)(F)c1ccc(Nc2nc3ccc(Oc4ccnc(-c5ncc(C(F)(F)F)[nH]5)c4)cc3[nH]2)cc1 the Potency [1] was 6.11 µM (active), the Potency [2] was 1.37 µM (active) and the Potency [3] was 3.85 µM (active). For the same compound, the Potency [4] was “inactive” and the Potency [5] was 31.6 µM (active).
With N#CC(=C(\N)Sc1ccccc1N)/C(C#N)=C(/N)Sc1ccccc1N the Potency [11] was 0.794 µM (active), the outcome [12] was “inactive” and the Potency [1] was “inactive”. The Potency [2] was “inactive” and the Potency [3] was “inactive”.
With COc1ccc2c(c1OC)C(=O)OC2[C@H]1c2c(cc3c(c2OC)OCO3)CCN1C (some centres undefined) the outcome [13] was “inactive”, the outcome [14] was “inactive” and the Potency [1] was 1.53 µM (active). The Potency [2] was 1.53 µM (active), the Potency [3] was 1.37 µM (active) and the Potency [4] was “inactive”.
